Only a selection was taken, and hits are over-represented in it overall.
Tg IFNy HTS: inhibitors of Toxoplasma gondii growth with IFN-gamma. Toxoplasma gondii growth in IFN-gamma-treated host cells; active compounds read low. activity change, negative = inhibition, % (test concentration not listed). actives 3.8% (n = 69,000); in the data active = activity change below about -70%, passing the limit was not always enough;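 note: host cells are HeLa cells infected with Toxoplasma gondii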
* = called active by the depositor; ! = not confirmed by another sample.

SMILES	Tg IFNy HTS
O=C(O)CCCCCNS(=O)(=O)/C=C/c1ccccc1	0
O=C(CS(=O)(=O)Cc1ccccc1)NCc1ccc2c(c1)OCO2	-3
CN1CCC(NCc2ccc(OCc3ccccc3)cc2)C1=O (stereo unspecified)	10
O=C(NC1CCCCC1)N1C[C@@H]2N[C@H](C1)C2c1ccc(-c2ccc(F)cc2)cc1 (stereo partly specified)	-77*!
O=C(Nc1ccc(Cl)cc1)c1nc(Nc2ccccc2)c2ccccc2n1	96
C#C[C@]1(OC(C)=O)CCC2C3CCC4=CC(=O)CC[C@@H]4C3CC[C@@]21C (stereo partly specified)	-83*!
Clc1ccc(Nc2nc3nonc3nc2Nc2ccc(Cl)cc2)cc1	-103*
O=Cc1ccc(N2CCCCC2)cc1	-3
CSc1nc(C(=O)N2CCCC(CCC(=O)NCc3ccccc3F)C2)cs1 (stereo unspecified)	-30
COc1cccc(-c2ccc3c(c2)O[C@H](CN(C)Cc2cccnc2)[C@@H](C)CN([C@@H](C)CO)S3(=O)=O)c1	-64
O=C(CC1CCCC1)N1CCC2(CC1)Nc1ccccc1-n1cccc12	-25
CN(C)CC[C@H](CSc1ccccc1)Nc1ccc(S(=O)(=O)NC(=O)c2ccc(N3CCN(Cc4ccccc4-c4ccc(Cl)cc4)CC3)cc2)cc1[N+](=O)[O-]	-76*
CC(C)c1ccc2c(c1)CCC1[C@](C)(CN)CCC[C@]21C (stereo partly specified)	-9
COc1cc2[nH]c3c(=O)n(CCC(=O)NCc4ccccn4)cnc3c2cc1OC	27
O=S(=O)(Nc1cccnc1Oc1ccc(Cl)cc1)c1ccc(C(F)(F)F)cc1	60
C=CCNC(=O)c1ccc(-c2cnc3ccccc3c2)o1	-82*
CC(C)(C)c1nc(SCc2nc(-c3cccc(-n4cccc4)c3)no2)n[nH]1	-81*
COc1ccc(Nc2nc(NC(=O)Nc3ccc(Cl)cc3)n[nH]2)cc1	-53
C[C@@H]1CN([C@@H](C)CO)S(=O)(=O)c2ccc(-c3cccc(C#N)c3)cc2O[C@H]1CN(C)C(=O)c1ccccc1	-99*
O=c1[nH]c(=O)n([C@H]2C[C@H](O)[C@@H](CO)O2)cc1I	21
NC(=O)C(c1ccccc1)(c1ccc(F)cc1)c1ccc(F)cc1	15
C[C@@H]1CCCCO[C@H](CN(C)CC2CC2)[C@H](C)CN([C@H](C)CO)C(=O)c2cc(NC(=O)c3ccccc3)ccc2O1	92
Cc1ccccc1CNC(=O)c1cc2cc(S(=O)(=O)N(C)C)ccc2n1Cc1ccncc1	9
CC1CN(CCCn2c3ccccc3c3ccccc32)CC(C)N1 (stereo unspecified)	-4
Cc1nc2ncccn2c1C(=O)N1CCCC(C(=O)c2ccc3c4c(cccc24)CC3)C1 (stereo unspecified)	-1
SMILES	Tg IFNy HTS
COc1cccc(-c2nccn2-c2cccc(-c3nnc(C)s3)c2)c1OC	11
O=C(O)c1ccc2nc(-c3ccccn3)[nH]c2c1	270
CC(C)c1nn(-c2ccccc2)c2c1C(c1ccoc1)CC(=O)N2 (stereo unspecified)	-28
CCn1cc(S(=O)(=O)N2CC=CC[C@@]3(C(=O)N4CCN(C)CC4)CCC[C@@H]23)cn1	-9
C/C=C/CC(=O)Nc1cccc(C(=O)Nc2c(C)cccc2C)c1	-3
CSc1ncccc1C(=O)N1CC(=O)N(Cc2cnn(C)c2)CC(OCc2cccnc2)C1 (stereo unspecified)	12
CCOC(=O)c1cc(C2CC2)nc2c1c(=O)n(Cc1nc(-c3ccc(OC)cc3)oc1C)c(=O)n2C	-23
C=CC(=O)N1CCC[C@@H](n2nc(-c3ccc(Oc4ccccc4)cc3)c3c(N)ncnc32)C1	-79*
CC1CCCCN1CCNC(=O)c1nc(-c2ccc(Cl)cc2)n2c1CCCCC2 (stereo unspecified)	6
Cc1nc(C)c(C(=O)c2ccccc2)cc1C(=O)c1ccccc1	-10
CCCn1c(=O)/c(=C2\C=Cc3ccccc3N2CC)s/c1=C1/SC(=S)N(N)C1=O	-30
O=C(NCCc1c[nH]c2ccccc12)c1cccnc1	40
CC(C)[C@H](NS(=O)(=O)c1ccc(-c2ccc(Br)cc2)cc1)C(=O)O	37
CC(C)c1noc(-c2cc(=O)n(CC(=O)NCc3cccc(Cl)c3)c3ccccc23)n1	77

Screens from PubChem.
